This passage reports inhibition results from PubChem BioAssay AID1626 (SRMLSC, 2009).

Screen size: about 220,000 compounds; about 2,000 (0.91%) were called active. Roughly 2% stayed inconclusive and do not appear here. Cut-off read from the data, not from the text of the source: inconclusive = inhibition above about 80% without an active follow-up result; inactive = below that; test concentration not stated here. A selection follows. Measured potencies and affinities stand elsewhere.

As a reminder, the inhibition is the drop in the measured response relative to a control, in per cent.

The test is described as follows: M. tuberculosis H37Rv growth inhibitors, H37Rv strain (AID 1626).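 Note: bacteria incubated seven days before Alamar blue readout; 0% = bacteria only wells and 100% = bacteria with antibiotic wells.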 Particulars: stronger effect = higher value, concentration not given here.
With `Cc1cccc(-n2ncc3c(Nc4ccc(F)cc4)ncnc32)c1`, the inhibition is 8.29% (inactive).
Consider `COc1ccc(N2C(=O)c3ccccc3S2(=O)=O)cc1`, for which the inhibition is -3.28% (inactive).
`COc1ccc(CN2CN=C(Nc3nc4ccccc4s3)NC2)cc1`: the inhibition was -0.93% (inactive).
As for `CCNC(=S)N/N=C/c1ccc(OCCOc2ccccc2C)cc1`, the inhibition was -4.17% (inactive).
Turning to `COC(=O)c1ccc(CNC(=O)COc2ccccc2Br)o1`, the inhibition was 5.3% (inactive).
As for `CC[n+]1ccccc1/C=C/Nc1ccccc1`, the inhibition was -7.49% (inactive).
As to `O=C(CSc1nccc(=O)[nH]1)Nc1ccc(F)c(Cl)c1`, the inhibition is -0.08% (inactive).
For `O=C(CSc1nccc(=O)[nH]1)Nc1ccc2c(c1)OCCO2`, the inhibition is 31.1% (inactive).
For `S=c1[nH]nc(-c2ccncc2)n1/N=C/C(Cl)=C\c1ccccc1`, the inhibition is 6.36% (inactive).
As for `COc1cc(CNc2ncn[nH]2)ccc1OCc1cccc(C)c1`, the inhibition is 5.16% (inactive).
As to `COc1ccc(O)c(C(=O)c2cnc3c(c2)CN(C)C(=O)N3)c1`, the inhibition was -1.06% (inactive).
`CC1(C)CC(NC(=O)c2ccccn2)CC(C)(C)N1O`: the inhibition is 1.26% (inactive).
As to `S=C1NCCNC(=S)NCCOCCOCCOCCN1`, the inhibition was -1.99% (inactive).
With `Cc1cc(NCCCn2ccnc2)n2ncc(-c3ccccc3)c2n1` the figure was 18.5% (inactive); with `Cc1cc(NCCCN2CCOCC2)n2ncc(-c3ccccc3)c2n1`, 7.39% (inactive).
Next, `CC(C)(C)c1cc(-n2ccnc2)n2ncc(-c3ccc(Cl)cc3)c2n1`: 6.96% (inactive); `Clc1ccc(-n2ncc3c(NCCCn4ccnc4)ncnc32)cc1`: -5.48% (inactive); `COC(=O)c1cc(Br)c(=O)n(CCC2=CCCCC2)c1`: -7.27% (inactive).
As for `O=C(NC(=S)Nc1ccc(CN2CCOCC2)cc1)c1ccco1`, the inhibition was -0.41% (inactive).
With `COc1ccc(-c2[nH]ncc2CN2CCC(N3CCSCC3)CC2)c(F)c1` the figure was -0.36% (inactive); with `Cc1ccc(-c2nn(-c3ccccc3)cc2/C=N/NC(=O)c2ccc(Br)o2)cc1`, 0.66% (inactive); with `Clc1ccc(Cl)c(OCCCCNCc2ccccc2)c1`, 11.2% (inactive).
With `Clc1cc(Br)ccc1OCCCNCc1ccccc1` the figure was 23% (inactive); with `Cc1ccc(C)c(OCCCC(=O)Nc2ccc(N3CCOCC3)cc2)c1`, -9.52% (inactive).
As to `Cn1c(SCC(=O)N2CCOCC2)nnc1-c1cnccn1`, the inhibition was -10.3% (inactive).
In the case of `CCCCOc1ccc(C(=O)Nc2cc(C)c(OCC(=O)N3CCOCC3)c(C)c2)cc1`, the inhibition was -1.36% (inactive).
Turning to `CCC(C)[C@H](N)c1nnc(SCC(=O)c2ccc(Cl)cc2)o1` (stereo partly specified), the inhibition is -1.21% (inactive).
Next, `Cn1c(SCCCC(=O)c2ccc(F)cc2)nnc1-c1ccncc1`: 5.49% (inactive); `CC1=C(CCN2CCN(C3CCCC3)C(CCO)C2)C(C)(C)CCC1` (stereo unspecified): 3.37% (inactive); `CC1=C(CCN2CCN(C(C)C)C(CCO)C2)C(C)(C)CCC1` (stereo unspecified): 1.16% (inactive).
Consider `CC1(C)Oc2ccc3ccc(=O)oc3c2/C(=C/Nc2ccccn2)C1=O`, for which the inhibition was -6.19% (inactive).
Consider `COc1ccc(OC)c(CCNC(=O)C(=O)Nc2ccc3nc4n(c(=O)c3c2)CCCCC4)c1`, for which the inhibition is 9.2% (inactive).
With `COc1cccc(-c2csc(/C(C#N)=C/Nc3cc4oc5ccccc5c4cc3OC)n2)c1` the figure was 6.75% (inactive).
On to `COc1ccc(-c2csc(/C(C#N)=C/Nc3ccc4c(c3)OCCO4)n2)cc1`, for which the inhibition is 5.83% (inactive).
Take `Cc1ccc(-c2csc(/C(C#N)=C/Nc3ccc4c(c3)OCCO4)n2)cc1`: the inhibition is -3.12% (inactive).
With `COc1cc2c(cc1N/C=C(\C#N)c1nc(-c3ccc(F)cc3)cs1)oc1ccccc12`, the inhibition was 5.47% (inactive).
With `CCN(CC)CCOC(=O)c1cccc(OC)c1`, the inhibition is -3.6% (inactive).
In the case of `N#C/C(=C\Nc1ccc2c(c1)OCCO2)c1nc(-c2ccccc2)cs1`, the inhibition is -0.56% (inactive).
As to `Cn1c(=O)c2c(ncn2CC(=O)OCC(=O)NCc2ccc(Cl)cc2)n(C)c1=O`, the inhibition is -4.25% (inactive).
On to `CCOC(=O)CSC(CC)C(=O)Nc1nnc(CC)s1` (stereo unspecified), for which the inhibition is 8.43% (inactive).
Next, `Cc1cc(Cl)ccc1N(CC(=O)NCc1ccc2c(c1)OCO2)S(C)(=O)=O`: -3.37% (inactive); `O=C(CCC(=O)c1cccs1)OCc1nc2ccccc2s1`: -8.64% (inactive).
Next, `CC[C@@H](CO)C1CC2NC3CC4(c5ccccc5N(C)[C@@H]24)C(O)C31` (stereo partly specified): -2.7% (inactive).
As for `COc1ccc(/C=N/N2C(=O)c3ccccc3C2=O)cc1`, the inhibition is 1.55% (inactive).
Next, `CCCCC(=O)Nc1nc(C)c(-c2csc(Nc3ccccc3OC)n2)s1`: 6.85% (inactive); `CCCCCC(=O)Nc1nc(C)c(-c2csc(Nc3ccccc3OC)n2)s1`: 3.41% (inactive).
Turning to `CCN(CC)CCCN1C(=O)C(O)=C(C(=O)c2cc3ccccc3o2)C1c1ccccn1` (stereo unspecified), the inhibition was -1.65% (inactive).
Next, `Cc1ccc(NC(=O)CSCC#N)cc1`: -3.07% (inactive); `N#CCSCC(=O)Nc1ccc(Cl)cc1`: -6.68% (inactive).
With `CC(=O)Nc1ccc(S(=O)(=O)NCCC(=O)Nc2ccc(C)c(Cl)c2)cc1`, the inhibition was 1.88% (inactive).
Consider `Cc1ccc(S(=O)(=O)NCCC(=O)Nc2ccc(Cl)c(Cl)c2)cc1C`, for which the inhibition was 68.7% (inactive).
As to `O=C(Nc1cccc(S(=O)(=O)NC2=NCCCCC2)c1)c1cc(-c2ccncc2)nc2ccccc12`, the inhibition was 5.09% (inactive).
As for `CNc1nc(N)c(C(=O)C23CC4CC(CC(C4)C2)C3)s1`, the inhibition was 7.78% (inactive).
Consider `CC1CN(c2ncc(/C=N/NC(=O)c3ccccc3O)s2)CC(C)O1` (stereo unspecified), for which the inhibition is 48% (inactive).
With `c1ccc(OCCOCCN2CCOCC2)cc1` the figure was 8.38% (inactive).
For `OCCOCCN1CCN(C(c2ccccc2)c2ccc(Cl)cc2)CC1` (stereo unspecified), the inhibition is -10.7% (inactive).
With `O=C(NN1CCN(Cc2ccccc2)CC1)c1ccc(Cl)cc1` the figure was -1.31% (inactive); with `CCc1ccc(C(=O)COC(=O)c2ccc(-c3nnc(-c4ccccc4)o3)cc2)cc1`, -8.3% (inactive).
Turning to `CCOC(=O)c1cccc(COC(=O)c2cccc(-c3nnc(-c4ccccc4)o3)c2)c1`, the inhibition was 2.8% (inactive).
For the compound `NC(=O)COc1ccc2oc(-c3ccccc3)cc(=O)c2c1`, the inhibition is 1.94% (inactive).
As for `CC(C)(C)OC(=O)COc1cc(O)c2c(=O)cc(-c3ccccc3)oc2c1`, the inhibition is 5.56% (inactive).
`CCOC(=O)c1cc(=O)c2ccc(OCC(=O)Nc3ccccc3)cc2o1`: the inhibition was 3.25% (inactive).
Next, `CCOc1ccc(-c2nnc(-c3ccccc3)o2)cc1`: 8.69% (inactive); `O=C(COc1cc(O)c2c(=O)cc(-c3ccccc3)oc2c1)c1ccccc1`: -4.52% (inactive).
Next, `CCOC(=O)Cc1nnc(-c2ccccc2)o1`: -3.07% (inactive).
As for `C#CCn1c(=NC(=O)c2ccc(Br)s2)sc2cccc(OC)c21`, the inhibition is 49.8% (inactive).
`CCn1c(=O)cc(SCC(=O)N2CCN(c3ccccc3OC)CC2)c2ccccc21`: the inhibition is -4.03% (inactive).
On to `COP(=O)(NC(=O)C(Cl)(Cl)Cl)OC`, for which the inhibition was -4.54% (inactive).
Consider `Cc1ccc(SCC(=O)Nc2ccc(N3CCN(c4ccccc4)CC3)c(F)c2)cc1`, for which the inhibition is 3.11% (inactive).
With `CS(=O)(=O)NCCNc1ccc(C(F)(F)F)cc1[N+](=O)[O-]`, the inhibition was -3.33% (inactive).
For `COc1ccc(C2CC(=O)C(C=NCCO)=C(O)C2)cc1OC` (stereo unspecified), the inhibition is -9.01% (inactive).
As for `CN(CCc1cnn(C)c1)Cc1cn[nH]c1-c1ccc(-c2ccccc2)cc1`, the inhibition was 3.7% (inactive).
With `Cc1c(NC(=O)/C(=C\c2ccccc2)NC(=O)c2ccccc2)c(=O)n(-c2ccccc2)n1C`, the inhibition is -13.7% (inactive).
For the compound `COc1ccc(OCC(=O)N/N=C2\CCCc3ccccc32)cc1`, the inhibition was 1.63% (inactive).
For the compound `O=C(NNS(=O)(=O)c1ccccc1Cl)c1nn(-c2ccc(F)cc2)ccc1=O`, the inhibition is 2.66% (inactive).
Next, `CC(Oc1ccc2c(-c3ccccc3)cc(=O)oc2c1)C(=O)O` (stereo unspecified): -19.3% (inactive); `CCOc1ccc(-c2nnc(-c3ccncc3)o2)cc1`: 7.35% (inactive).
On to `CCOc1ccc(-c2nnc(-c3ccc(OC)cc3)o2)cc1`, for which the inhibition is 3.3% (inactive).
With `O=C(O)C(Oc1ccc2c(-c3ccccc3)cc(=O)oc2c1)c1ccccc1` (stereo unspecified) the figure was -7.84% (inactive); with `O=C(O)COc1ccc2c(-c3ccccc3)cc(=O)oc2c1`, -6.46% (inactive); with `CCOC(=O)C(Oc1ccc2c(-c3ccccc3)cc(=O)oc2c1)c1ccccc1` (stereo unspecified), 15.1% (inactive).
In the case of `N#Cc1ccc(NC(=O)c2cc(-c3cccs3)on2)cc1`, the inhibition was -3.45% (inactive).
`Cc1cc(C(=O)CSc2nnc(-c3ccc(Cl)cc3)n2C)c(C)n1CC1CCCO1` (stereo unspecified): the inhibition was -5.79% (inactive).
For the compound `CCn1c(=O)c(=O)[nH]c2cc(C(=O)NC3CCCC3)ccc21`, the inhibition is -14.3% (inactive).
`COC(=O)c1cc(C)nc(Sc2ccccc2NC(C)=O)n1`: the inhibition was -6.62% (inactive).
Consider `COc1ccc(-c2cnc(N)nc2-c2ccc(OC)cc2O)cc1`, for which the inhibition is -8.12% (inactive).
`Nc1ncc2c(n1)-c1ccccc1CC2`: the inhibition is 4.21% (inactive).
For `CC(=O)Nc1cccc(NC(=O)CSc2ccc(-c3ccccn3)nn2)c1`, the inhibition was 5.52% (inactive).
With `Cc1nonc1NC(=O)CSc1ccc(-c2ccccc2)nn1` the figure was 29.3% (inactive); with `CCOC(=O)c1ccc(NC(=O)CSc2ccc(-c3ccncc3)nn2)cc1`, 78% (inactive); with `Cc1ccc(-c2ccc(SCC(=O)Nc3cc(C)on3)nn2)cc1`, 1.42% (inactive).
For the compound `Cc1nnc(NC(=O)CSc2ccc(-c3ccccn3)nn2)s1`, the inhibition is -8.09% (inactive).
Next, `CCOC(=O)c1ccccc1NC(=O)CSc1ccc(-c2cccnc2)nn1`: 1.73% (inactive); `Cc1ccc(CNC(=O)CSc2ccc(-c3ccccn3)nn2)cc1`: 9.75% (inactive); `Cc1csc(NC(=O)CSc2ccc(-c3ccccc3)nn2)n1`: -4.14% (inactive).
Regarding `CC(C)CNC(=O)c1cccc(NC(=O)C(C)Oc2ccccc2)c1` (stereo unspecified), the inhibition is 9.89% (inactive).
